# Assay outcomes as filed in PubChem BioAssay.
# HT1080 IDH1KD tx = qHTS for induction of synthetic lethality in tumor cells producing 2HG: qHTS for the HT-1080-IDH1KD cell line; Potency, µM (highest dose often 46.1 µM), for inactives: top-dose activity, negative = toxicity, actives largely listed as cytotoxic; HT-1080 IDH1 knockdown viability, ATP luminescence, 48 h; hit rate 2% among 360,000;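 also: potency is read from the fitted curve at half-maximal effect; 0% = DMSO wells and -100% = cell-free medium wells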
#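 Viability of IDH1-knockdown HT-1080 fibrosarcoma cells was assessed by CellTiter-Glo after 48 h at 37 °C with titrated compound; concentration-effect curves were classified by fit quality and response size.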
# HT1080NT lethal = qHTS for induction of synthetic lethality in tumor cells producing 2HG: qHTS for the HT-1080-NT fibrosarcoma cell line; Potency, µM (top dose mostly 46.1 µM), for the others: at the top dose activity, negative = less viability, usual class: cytotoxic; HT-1080-NT fibrosarcoma viability, CellTiter-Glo ATP luminescence, 48 h; hit rate 1.6% among 360,000;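 also: NT is the 2HG producing partner of a matched IDH1 knockdown line; potency is read from the fitted curve at half-maximal effect; 0% = DMSO-treated cells and -100% = media-only wells without cells; nearly all actives have a fitted effect of over 55% in size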
#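 A 48-hour cytotoxicity screen used HT-1080-NT cells plated 2 hours before compound delivery. ATP-based CellTiter-Glo luminescence measured viability, normalized to DMSO and no-cell controls.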
# TDP1 cell CPT = qHTS for Inhibitors of human tyrosyl-DNA phosphodiesterase 1 (TDP1): qHTS in cells in presence of CPT. chicken DT40 Tdp1-/-;hTDP1 cells + 20 nM CPT, ATP luminescence, 48 h. Potency, µM (doses to about 46.2 µM), for the others: at the top dose activity change, negative = growth inhibition, actives largely listed as inhibitors. hit rate 12% among 420,000. AID 686979, 2013; also: potency is read from the fitted curve at half-maximal effect; nearly all actives have a fitted effect of over 55% in size
#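 Cell growth measured by CellTiter-Glo luminescence after a minimum 48 h, 37 C compound exposure with 20 nM CPT in Tdp1-knockout DT40 cells stably expressing hTDP1, seeded 400/well; qHTS titration format.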
# IL1B secr inh = qHTS for Inhibitors of Inflammasome Signaling: IL-1-beta AlphaLISA Primary Screen | THP-1 LPS/ATP IL-1B secretion, AlphaLISA, 16 h; stronger effect = lower value | activity change, % at 57.5 µM | hit rate 4.7% among 360,000; in the data active = activity change below about -50%; inconclusive = mostly about -30% to -49%
#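 THP-1 cells pretreated 1 hr with compounds (up to 57.5 uM final), then stimulated with LPS (250 ng/mL final) plus ATP (1.25 mM final); secreted IL-1B measured by AlphaLISA after 16 hr, decreased signal indicating inhibition.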
# uPA generation = qHTS for Inhibitors of Cell Surface uPA Generation. cell surface uPA generation assay, qHTS. hit rate 0.31% among 330,000. Potency, µM (highest dose often 38.3 µM), for the others: top-dose activity change, negative = inhibition, actives largely listed as inhibitors; active = well fitted inhibition curve with a large enough effect; inconclusive = small, poorly fitted or top-dose-only effect; inactive = no such curve, though single readings can be large or run the other way; tested in mouse RAW 264.7 cells; also: potency is read from the fitted curve at half-maximal effect; nearly all actives have a fitted effect of over 55% in size
# TDP1 cell noCPT = qHTS for Inhibitors of human tyrosyl-DNA phosphodiesterase 1 (TDP1): qHTS in cells in absence of CPT; DT40 Tdp1-/- hTDP1 cells, no CPT, ATP luminescence, 48 h; Potency, µM (titrated, usually from 46.2 µM), inactives show at the highest dose activity change, negative = growth inhibition, most hits filed as inhibitors; hit rate 15% among 420,000; also: potency is read from the fitted curve at half-maximal effect; nearly all actives have a fitted effect of over 55% in size
#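 A cellular qHTS used chicken DT40 cells lacking endogenous Tdp1 but carrying stably transfected human TDP1. Compounds were applied without camptothecin, and cell growth kinetics were judged by ATP-dependent luminescence after ≥48 hr.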
# The depositor's hits bear a star; ? = inconclusive; . = not tested or not shown; [ ] = remark or other dose. Shown are actives, neighbours in structure and some others; about 19% of the full set was active somewhere. Unless noted, calls follow the shape of the dose curve; as a rule, active = well fitted curve in the direction sought with a large enough effect; inconclusive = small, poorly fitted or top-dose-only effect, or another doubt; inactive = no such curve, though single readings can be large; an effect the other way counts as inactive or inconclusive. Unless noted, % is scaled to controls: 0 for no effect and ±100 for the full control effect.
SMILES,HT1080 IDH1KD tx,HT1080NT lethal,TDP1 cell CPT,IL1B secr inh,uPA generation,TDP1 cell noCPT
Cc1ccc2c(c1)c1c(n2CC(O)CN2CCCCC2C)CCCC1 (configuration not stated),?,18µM*,?,0,-2%,?
Cn1c(SCC(=O)Nc2nccs2)nnc1-c1ccc(S(=O)(=O)N2CCCC2)cc1,12%,11%,-10%,11,.,-19%
CC=C1C2C=C(C)CC1(N)c1ccc(=O)[nH]c1C2 (configuration not stated),.,.,-19%,.,.,-1%
COc1ccc(NC(=O)C2=C(C)Nc3nc(SCc4ccc(C)cc4C)nn3C2c2cccc(OC)c2OC)cc1 (configuration not stated),.,.,-11%,.,.,-20%
COc1ccc2nc(NC(=O)C3CCCN(S(=O)(=O)c4cccs4)C3)sc2c1 (configuration not stated),-18%,-13%,?,-59*,-6%,18µM*
COc1ccc(N(CC(=O)N2CCN(c3ccccc3)CC2)S(=O)(=O)c2c(C)nn(C)c2C)cc1,.,.,4%,.,.,?
C[C@H](CO)N1C[C@H](C)[C@H](CN(C)C(=O)c2ccccc2)OCc2ccccc2-c2c(n(C)c3ccccc23)C1=O,?,-21%,?,-3,.,?
CCC(=O)N1c2ccccc2[C@@H](N(C(C)=O)c2ccccc2)C[C@H]1C,-4%,0%,-24%,-13,-17%,-24%
CCOC(=O)[C@]12CCCC=C1N(CCC1=CCCCC1)C(=O)[C@H](CC(=O)N1CCC(c3ccccc3)CC1)C2,?,?,?,-8,.,15µM*
O=C(COc1ccc(CNC[C@H]2O[C@@H](n3ccc(=O)[nH]c3=O)[C@H](O)[C@@H]2O)cc1)Nc1ccccn1,20%,12%,0%,4,.,9%
CCOc1ccccc1N1CC(c2nc3ccccc3n2CCOc2ccccc2)CC1=O (configuration not stated),.,.,-27%,.,.,-24%
COc1ccc(NC(=O)CN2C(=O)CCc3cc(S(=O)(=O)N4CCOCC4)ccc32)c(OC)c1,.,.,3%,.,.,-4%
c1ccc(CCN(Cc2ccccc2)C2CCN(C3CCCC3)CC2)cc1,15%,-7%,1%,-4,-6%,-26%
CCOc1ccc(-n2ccn3c(CC(C)CC(=O)O)nnc3c2=O)cc1 (configuration not stated),.,.,-1%,.,.,8%
CCCn1c(SCC(=O)N(CC)c2c(N)n(Cc3ccccc3)c(=O)[nH]c2=O)nnc1-c1ccncc1,-4%,-4%,-9%,-10,1%,-4%
COc1ccc(OCC(=O)Nc2nnc3n2CCS3)cc1,.,.,-9%,.,.,-10%
COc1ccc(/C=N/Nc2nccnc2Cl)cc1,11µM*,10µM*,9.2µM*,-25,?,21µM*
Cc1ccc(SC[C@H](C)CN2CC[C@H](C(C)(C)C)CCC2=O)cc1,-14%,-2%,?,21,7%,16µM*
Cn1cnc([N+](=O)[O-])c1S(=O)(=O)c1cccc(Cl)c1,?,?,1.8µM*,?,?,2.3µM*
Cc1cc(C)n(-c2cc(N3CCN(S(=O)(=O)c4ccc(Cl)cc4)CC3)ccc2[N+](=O)[O-])n1,11%,0%,7.3µM*,-6,-4%,6.5µM*
CCOC(=O)CN1C(C(=O)c2ccccc2)=C(OC(=O)c2ccccc2)c2ccccc2S1(=O)=O,.,.,21µM*,.,.,26µM*
COc1ccc(CCNC(=O)c2cc3c(-c4ccccc4F)nn(C)c3s2)c(OC)c1,.,.,6.5µM*,.,.,5.8µM*
CCOC(=O)CNC(=S)N(Cc1ccc(C)cc1)Cc1ccc(C)o1,-4%,0%,?,-55*,-3%,?
COc1ccc(Br)cc1CN1CCN(S(=O)(=O)Cc2ccccc2)CC1,1%,-3%,?,7,4%,8.2µM*
Cc1c(C(=O)N2CCCCC2)c(S(=O)(=O)N(C)Cc2ccccc2)c(C)n1C,-2%,-2%,-12%,-8,17%,4%
SMILES,HT1080 IDH1KD tx,HT1080NT lethal,TDP1 cell CPT,IL1B secr inh,uPA generation,TDP1 cell noCPT
COc1cccc(N(C(=O)c2snc(C(N)=O)c2N)C(C(=O)NCC2CCCO2)c2ccc3ncccc3c2)c1 (configuration not stated),24%,-7%,7%,-10,-3%,-19%
O=C(NCC1CCCO1)c1cn(Cc2ccccc2Cl)nc1-c1ccccc1 (configuration not stated),10%,7%,-18%,-1,2%,?
COc1cc2c(cc1OC)C(C)N(C(=O)Nc1ccc(F)cc1)CC2 (configuration not stated),?,?,13µM*,-1,?,7.3µM*
CC(OC(=O)C1=COCCO1)C(=O)NC(C)c1ccc(Cl)cc1Cl (configuration not stated),-5%,-4%,-20%,-2,-20%,-3%
CCOC(=O)c1c(C)n(-c2ccccc2)c2ccc(OC(=O)c3cccc(OC)c3OC)cc12,.,.,-18%,.,.,-26%
Cc1ccc(-n2ncc3c(NCC(C)C)ncnc32)c(C)c1,.,.,23µM*,.,.,?
CCc1ccc(CNC(=O)C2Cc3cc(S(=O)(=O)N4CCCCCC4)ccc3N2C(C)=O)cc1 (configuration not stated),.,.,23µM*,.,.,?
COc1cc(-c2ccc3cc(OC)c(OC)c(OC)c3c2)cc(OC)c1OC,?,?,21µM*,7,.,?
Cc1cccc2c1cnn2C(=O)Nc1ccc(Br)cc1F,8%,3%,-1%,2,4%,2%
Cc1ccc2c(c1)c(C)c(C)n2CC(O)CN1CCCCC1C (configuration not stated),-20%,-25%,?,.,6%,?
CC(C)CN(CC(C)C)c1ccc(/C=C/c2nc3ccccc3s2)cc1,.,.,5µM*,.,.,3.5µM*
O=C(Nc1cccc(Cl)c1Cl)c1cc(S(=O)(=O)NCc2ccc3c(c2)OCO3)ccc1F,.,.,5%,.,.,-1%
COc1cc(CCC(=O)Nc2nnc(C)s2)cc(OC)c1OC,7.3µM*,6.5µM*,4.6µM*,22,-17%,2.9µM*
Cc1ccc(/C=C/c2onc(C)c2S(=O)(=O)N2CCC(C(=O)N3CCOc4ccccc43)CC2)cc1,.,.,?,.,.,-10%
CCc1ccccc1NC(=O)N1CCC(CN2CCc3ccccc3C2)CC1,.,.,2%,.,.,?
O=C1N/C(=C/c2ccc(N3CCCC3)cc2)C(=O)N1c1ccccc1,-8%,-7%,?,3,-1%,?
